# Out of some 360,000 compounds screened, about 3,500 (0.97%) were called active. The sample holds actives, similar compounds and a random draw of the others, so the mix is not that of the screen.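 Rule for the calls: active = activation above a per-plate cutoff, the mean activation of sample wells on that plate plus 3 SD (cut at about 8% in these data); inactive = the rest.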
# Target: Melanocortin receptor 4 (Homo sapiens) (UniProt P32245)
# Experiment: MC4R agonists recruiting beta-arrestin, primary screen, cell-based, luminescence, agonist arm of biased-ligand search (AID 540308)
# Details: U2OS MC4R beta-arrestin complementation, at 8.9 µM, hits give high values, percent of melanotan II response, DMSO zero
# Chain of Melanocortin receptor 4 (Homo sapiens) (P32245 whole entry, looked up): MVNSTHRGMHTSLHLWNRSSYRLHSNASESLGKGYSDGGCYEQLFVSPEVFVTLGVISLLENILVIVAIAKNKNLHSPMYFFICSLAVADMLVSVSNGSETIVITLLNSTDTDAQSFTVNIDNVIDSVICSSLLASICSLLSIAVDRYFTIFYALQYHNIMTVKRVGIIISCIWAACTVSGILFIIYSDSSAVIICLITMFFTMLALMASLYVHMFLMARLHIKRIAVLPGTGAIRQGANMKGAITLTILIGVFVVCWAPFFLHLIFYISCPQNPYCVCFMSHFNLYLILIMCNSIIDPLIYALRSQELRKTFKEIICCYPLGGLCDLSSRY
row,SMILES,activation
1,COCCN(CCOC)S(=O)(=O)c1ccc(C(=O)Nc2nc3c(s2)CCc2ccccc2-3)cc1,15.6% (active)
2,Cc1ccc(C)c(N2CCN(S(=O)(=O)c3ccc4c(c3)oc(=O)n4C)CC2)c1,-1.63% (inactive)
3,CC(=O)Nc1cc(-c2cccc(CO)c2)cn2c(-c3cccc(C(F)(F)F)c3)cnc12,4.6% (inactive)
4,Cc1ccc(F)c(NC(=O)CCOc2ccccc2C)c1,-0.86% (inactive)
5,Cc1coc2c(O)cc3c(c12)OC1(N2CCCCC2)C(=O)NCCCC31 (stereo not drawn),8.45% (active)
6,CC(=O)c1cccc(-c2cnc3c(NC=O)cc(-c4cccc(C(=O)N(C)C)c4)cn23)c1,6.06% (inactive)
7,COc1cccc(NC(=O)CN(C)C(C)C(=O)Nc2ccc(C#N)cc2)c1 (stereo not drawn),-2.21% (inactive)
8,COc1cccc(C(NC(C)=O)c2nc(-c3cnc4ccccc4c3)cs2)c1 (stereo not drawn),-2.35% (inactive)
9,Cc1ccc2[nH]cc(CCNC(=O)c3ccc([N+](=O)[O-])cc3)c2c1,-2.01% (inactive)
10,Cc1cccc(-c2cnc(C(O)c3cc(C)cc(C)c3)[nH]2)c1 (stereo not drawn),-1.6% (inactive)
11,COc1ccccc1NC(=O)Nc1nnc(Cc2ccc(F)cc2)s1,13.2% (active)
12,COc1ccc(NC(=O)C2Cc3c(-c4ccc5c(c4)OCO5)ccnc3O2)cn1 (stereo not drawn),2.24% (inactive)
13,COC(=O)c1cc(OCC(=O)NC2CCCc3ccccc32)cc(C(=O)OC)c1 (stereo not drawn),-1.2% (inactive)
14,O=C(CCl)N(Cc1cccc([N+](=O)[O-])c1)c1cccc(Cl)c1,20.4% (active)
15,CCN(CC)S(=O)(=O)c1ccc(OC)c(NC(=O)CCc2c(C)noc2C)c1,-1.81% (inactive)
16,COc1ccc(-c2noc(C(C)NS(=O)(=O)c3ccc(NC(C)=O)cc3)n2)cc1 (stereo not drawn),-3.52% (inactive)
17,CCOC(=O)C1CCCN(C(=O)c2cc(-c3cccs3)oc2C)CC1 (stereo not drawn),1.53% (inactive)
18,COc1cccc(OC)c1C(=O)NC(=S)Nc1ccc(N2CCOCC2)c(Cl)c1,-1.34% (inactive)
19,OC(c1cc(Cl)cc(Cl)c1)c1ncc(-c2ccccc2C(F)(F)F)[nH]1 (stereo not drawn),-0.63% (inactive)
20,Cc1cc(/C=C(/C#N)C(=O)Nc2ccc(Cl)cc2)c(C)n1-c1cccnc1,11.4% (active)
21,COc1ccc(CC(N)c2csc(NC(=O)Nc3ccc(C(C)C)cc3)n2)cc1 (stereo not drawn),4.05% (inactive)
22,COc1ccc(C(=O)N2CCCCC2c2cc(C(=O)Nc3ccccc3)no2)cc1 (stereo not drawn),-1.46% (inactive)
23,CC1(Oc2ccc(Cl)cc2)CCN(Cc2csc3ccccc23)C1 (stereo not drawn),5.74% (inactive)
24,N#Cc1ccc(-c2ccc3nccn3c2)cc1,-0.91% (inactive)

row,SMILES,activation
1,CC1(C(=O)NS(=O)(=O)Cc2cccc(Cl)c2)CCN1C(=O)Cc1ccc(Cl)cc1Cl (stereo not drawn),1.12% (inactive)
2,CC(C)Oc1c(Br)cc(Br)cc1/C=N/NC(N)=S,22.7% (active)
3,CC12CCC(=O)C=C1CCC1C2C(O)CC2(C)C1CCC2(O)C(O)CO (stereo not drawn),-0.23% (inactive)
4,CCCCNC(=O)CSc1nc2n[nH]c(C)c2c(=N)n1-c1cccc(Cl)c1C,-1.55% (inactive)
5,Cc1ccc(-n2c(C)cc(/C=C(\C#N)C(=O)NCC3CCCO3)c2C)cc1 (stereo not drawn),-2.19% (inactive)
6,C#Cc1ccc(NC(=O)C2(C)CCN2C(=O)Cc2ccc(-c3ccccc3)cc2)cc1 (stereo not drawn),0.34% (inactive)
7,COCCNc1nnc(SCC(=O)NNC(=O)c2ccco2)s1,-0.17% (inactive)
8,CC1(C(=O)NS(=O)(=O)c2cccs2)CCN1C(=O)Cc1ccc(-c2ccccc2)cc1 (stereo not drawn),1.02% (inactive)
9,Cc1ccccc1CN1C(=O)c2ccccc2Sc2ccc(C(=O)NCCCN3CCOCC3)cc21,3.09% (inactive)
10,CCN(c1ccccc1)S(=O)(=O)c1ccc(NC(=O)C(C)(C)C)cc1,-0.35% (inactive)
11,COc1ccc(C(=O)OCC(=O)N2CC(=O)Nc3ccccc32)cc1Br,0.65% (inactive)
12,Cc1cccc(NC(=O)Nc2cccc(Oc3c(F)c(F)c(F)c(F)c3F)c2)c1,15.8% (active)
13,CC(C)(C)c1nnc2sc(SCC(O)=C(C#N)c3nc4ccccc4[nH]3)nn2c1=O,-0.79% (inactive)
14,C=CCN(CC=C)S(=O)(=O)c1ccc(C(=O)Nc2nc3c(s2)CCc2ccccc2-3)cc1,1.77% (inactive)
15,COc1ccccc1-c1cc(NC(C)=O)c2ncc(-c3ccc(F)cc3)n2c1,10.3% (active)
16,COc1ccc(OCC(=O)NNC(=O)C2CCC2)cc1,-1.99% (inactive)
17,O=C(NCCc1c[nH]c2ccc(Cl)cc12)c1ccc([N+](=O)[O-])cc1,10.4% (active)
18,CCOC(=O)c1[nH]cnc1C(=O)Nc1ccccc1C,1% (inactive)
19,COc1cccc(-c2cnc(C(O)c3ccccc3OC)[nH]2)c1 (stereo not drawn),-2.21% (inactive)
20,O=C(Nc1ccc(S(=O)(=O)Nc2nccs2)cc1)c1cc(-c2ccncc2)nc2ccccc12,1.73% (inactive)
21,CC=CCn1c(SCCCc2ccccc2)nc2c1c(=O)[nH]c(=O)n2C,1.64% (inactive)
22,COc1ccc(CNC(=O)c2nnn(CC(=O)Nc3cc(C)cc(C)c3)c2N)cc1,0.3% (inactive)
23,COc1ccc(-c2ccc(C(=O)NCCN3CCOCC3)c3occc23)c(C)c1,-2.32% (inactive)
24,CCOC(=O)c1nn(-c2ccccc2F)c2nc(Nc3ccccc3)cc(=O)n12,10.2% (active)

row,SMILES,activation
1,COC(=O)c1ccc(Sc2ccc(F)cc2)c(N)c1,-1.17% (inactive)
2,CCOC(=O)c1c(NC(=S)SC)sc(C(=O)N2CCc3ccccc3C2)c1C,-0.37% (inactive)
3,Cc1ccc(NC(=O)CCNS(=O)(=O)c2ccc3c(c2)oc(=O)n3C)cc1C,-0.21% (inactive)
4,CCOC(=O)C1(Cc2cccc(OC)c2)CCCN(C(=O)CCSC)C1 (stereo not drawn),-1.03% (inactive)
5,CC(=O)Nc1ccc(OC(=O)COc2ccc(Br)cc2)cc1,-0.49% (inactive)
6,O=C(CCc1ccccc1Cl)Nc1ccc(S(=O)(=O)Nc2nccs2)cc1,-1.67% (inactive)
7,COc1ccc(CN2CCC(C)(Oc3cccc(F)c3)C2)c2ccccc12 (stereo not drawn),0.37% (inactive)
8,COc1ccc(NC(=O)/C(C#N)=C\c2cc(OC)c(OCc3ccc(C(=O)O)cc3)cc2Br)cc1,-1.04% (inactive)
9,Cc1nn(-c2ccccc2)c(Cl)c1/C=N/NC(=O)c1nn(C)cc1[N+](=O)[O-],-2.85% (inactive)
10,O=C(COC(=O)Cn1cnc2ccccc21)Nc1cccc2c1C(=O)c1ccccc1C2=O,-2.17% (inactive)
11,CCSc1nnc(-c2cc3c(s2)-c2ccccc2CC3)o1,-0.34% (inactive)
12,Cc1ccc(C2(C(F)(F)F)N=C3Sc4cc(C)cc(C)c4N3C(=O)N2)cc1 (stereo not drawn),-0.99% (inactive)
13,O=C(N[C@@H](Cc1ccccc1)C(=O)OCc1ccccc1)c1nc[nH]c1C(=O)N[C@@H](Cc1ccccc1)C(=O)OCc1ccccc1,0.69% (inactive)
14,CCc1nc2ccc(C(=O)NCCNC(C)=O)cn2c1N(CC)Cc1cccc(Br)c1,-0.75% (inactive)
15,CC(C)CNS(=O)(=O)c1ccc(CCC(=O)NCc2ccc(Cl)cc2)cc1,0.27% (inactive)
16,CCCC(=O)N1CCC1(C)C(=O)NCc1ccc(SC)cc1 (stereo not drawn),-2.08% (inactive)
17,O=C(CCCn1c(SCC(=O)c2ccc(F)cc2)nc2ccccc2c1=O)NCc1ccco1,29.6% (active)
18,Cc1ccc(COc2ccc(C(=O)NN)cc2)cc1,6.84% (inactive)
19,COc1ccc(OCc2cc(C(=O)NCC3(C)COC3)no2)c(Cl)c1,-0.53% (inactive)
20,O=C(NCc1cccnc1)c1cc(C2CCCN(C(=O)CCCc3ccccc3)C2)on1 (stereo not drawn),0.26% (inactive)
21,COc1ccc(C(C)(NC(C)=O)c2nc(-c3ccc(S(C)(=O)=O)cc3)cs2)cc1 (stereo not drawn),-1.32% (inactive)
22,CC1(C)CN(Cc2cccnc2)C(=O)[C@H]1CC(=O)Nc1ccc(Br)cc1,-2.67% (inactive)
23,COc1ccc(OC)c(C(O)c2ncc(-c3cccc(C(F)(F)F)c3)[nH]2)c1 (stereo not drawn),-1.84% (inactive)
24,O=C(CN1CCCC1)Nc1sc2c(c1C(=O)Nc1ccccc1)CCCC2,-3.19% (inactive)

row,SMILES,activation
1,COc1ccccc1CNc1nc(Nc2ccccc2Cl)c2sccc2n1,0.15% (inactive)
2,Cc1oc2cc(Br)c(O)c(Br)c2c1C(=O)c1ccccc1,-0.65% (inactive)
3,CCOc1ccc(NC(=O)COc2ccc(C(=O)NC3CCCc4ccccc43)cc2OC)cc1 (stereo not drawn),9.26% (active)
4,Oc1cccc2cc(-c3ccncc3)cnc12,-1.87% (inactive)
5,COc1cccc(-c2ccc3c(c2)N(Cc2ccccc2OC)C(=O)C(C)S3)c1 (stereo not drawn),0.04% (inactive)
6,O=c1[nH]cnc2c1c(-c1ccccc1)cn2-c1ccc(F)cc1,8.69% (active)
7,CCCNC(=O)C1(C)CCN1C(=O)Cc1ccc(-c2ccccc2)cc1 (stereo not drawn),-0.78% (inactive)
8,COCOc1cccc(CN2CCC(C)(Oc3ccc(SC)cc3)C2)c1 (stereo not drawn),0.12% (inactive)
9,O=C(Nc1cccc(Cc2ccccc2)c1)Nc1ccc2nc([C@@H]3O[C@H](CO)[C@@H](O)[C@H](O)[C@H]3O)[nH]c2c1,-0.22% (inactive)
10,Cc1ccc(NC(=O)Nc2ccccc2)c(Br)c1,21.9% (active)
11,Cc1ccc(NC(=S)NC(=O)c2ccc(-c3ccccc3)cc2)cc1,8.85% (active)
12,O=C(Nc1ncc2c(n1)CC(c1ccco1)CC2=O)c1ccc(Cl)cc1 (stereo not drawn),-1.23% (inactive)
13,Cc1ccc(C(=O)NC(=S)Nc2ccc(N3CCOCC3)cc2)cc1,-0.72% (inactive)
14,COc1ccc(-n2nnnc2-c2nc3ccccc3s2)cc1,9.47% (active)
15,Cc1ccc(-c2cnc(C(O)c3cc(Cl)cc(Cl)c3)[nH]2)cc1 (stereo not drawn),9.5% (active)
16,CCOCCC(=O)Nc1ccc2c(c1)c(=O)n(C)n2-c1ccc2ccccc2c1,-1.1% (inactive)
17,CCc1nc2c(OCCOc3ccccc3)cccn2c1N(C)C(=O)c1ccccc1F,-0.99% (inactive)
18,CCC(=O)N1CCCC1(C)C(=O)Nc1ccc2c(c1)CCN2C(C)=O (stereo not drawn),-1.65% (inactive)
19,CCC(=O)c1cc2c(cc1NC(=O)c1cccs1)OCCO2,23.2% (active)
20,CCCNC(=O)C1(C)CCN(C(=O)c2cc(F)ccc2C)C1 (stereo not drawn),-0.94% (inactive)
21,CCN1CCN(CCNC(=O)c2ccc(/C=C3/Sc4ccccc4N(Cc4cccc(C)c4)C3=O)cc2)CC1,13.8% (active)
